# “And” between values parts separate entries of the source, which are not always exact repeats. Identical values can stand only once. The panel holds about 83,000 compounds, 20% with a hit somewhere; the sample as a whole holds those more often.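 Step 1: grow cells in 96-well plates. Step 2: add test compound at a single concentration. Step 3: incubate 48 h. Step 4: record percent growth.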 Unmarked numbers belong to inactive results. The source made the active and inactive calls. Rule for the calls: active = growth percent below 10; inactive = the rest.
# Test system: MDA-MB-468 breast
# Assay: NCI-60 one-dose screen, 48 h (100 = growth as untreated, 0 = no growth, -100 = all killed)
# Details: 10 µM unless noted
row,Structure (SMILES),growth
1,O=C(N/N=C/c1ccc(O)cc1O)c1cccnc1,6.57% (active)
2,CC(=O)c1cc(-c2ccccc2N)n(-c2ccc3c(c2)OCO3)c1C,30.5%
3,COc1ccc(C2CC(c3ccc(Nc4nc(NCCO)nc(N5CCOCC5)n4)cc3)=Nc3c(N)nc(N)nc3N2)cc1 (stereo not given),90.3%
4,CC1(C)O[C@H]2OC3CCC(=O)CC3(O)[C@H]2O1 (stereo not given in full),98.5%
5,CC[C@@H](C(=O)[C@@H](C)[C@@H](O)[C@H](C)[C@@H]1O[C@@H]([C@@H](CC)C(=O)O)CC[C@@H]1C)C1O[C@]2(C=CC(=O)[C@]3(CC[C@@](C)([C@H]4CC[C@](O)(CC)[C@H](C)O4)O3)O2)[C@H](C)C[C@@H]1C (stereo not given in full),18.9%
6,Cc1ccc(/C=N/NC(N)=S)s1,101%
7,N#CC1=C(N)Oc2c(ccc3cccnc23)C1c1ccccc1 (stereo not given),-7.81% (active)
8,COc1ccc(C(=O)/C=C/c2cc(-c3cc(OC)c(OC)c(OC)c3)n[nH]2)cc1,-66.1% (active)
9,COc1ccc(-c2nc(-c3ccccn3)c(-c3ccccn3)n2CC(C)C)cc1OC1CCCC1,-10.7% (active)
10,O=c1n(C2OC(CO)C(O)C2O)ccc2nccn12 (stereo not given),122%
11,COc1cc(-c2nn(-c3ccc(C)cc3)cc2C(=O)O)ccc1O,121%
12,COc1ccc(-c2nnc(-c3ccc4c(c3)nc(-c3ccccc3)n4C3CCCCC3)o2)cc1,83.8%
13,O=C(/C=C/c1ccccc1)C(Br)C(Br)c1ccccc1 (stereo not given),-38.1% (active)
14,COc1ccc(C(=O)c2cc(OC)c(OC)c(OC)c2)cc1/C=C/C(=O)c1ccc(OC)c(OC)c1,8.42% (active)
15,COc1ccc2sc(N(Cc3cccnc3)C(=O)c3ccc(C#N)cc3)nc2c1,73%
16,COC1C[C@H](O[C@@H]2C[C@H](O[C@@H]3C[C@H](O[C@@H]4C(=O)c5c(cc6cc(O[C@H]7C[C@@H](O[C@H]8C[C@@H](O)[C@H](O)C(C)O8)[C@H](O)C(C)O7)c(C)c(O)c6c5O)C[C@H]4C(OC)C(=O)[C@@H](O)[C@@H](C)O)OC(C)[C@H]3O)OC(C)[C@@H]2O)OC(C)[C@@H]1O (stereo not given in full),-55% (active)
17,COC(CCP(=O)(c1ccccc1)c1ccccc1)(C(=O)c1ccccc1)c1ccccc1 (stereo not given),54.7%
18,CCCCCCCCCCCCCCCCNC(=O)Nc1ccc2ccccc2c1,94.3%
19,O=C(N/N=C/c1ccccc1O)Nc1nn[nH]n1,97.6%
20,CNCCCNc1nc2ccccc2c2c(=O)c3cc(Cl)ccc3sc12,18.4%

row,Structure (SMILES),growth
1,CSc1ccc(SC2c3ccc(C)cc3Oc3nc(N)c(C#N)c(N)c32)cc1 (stereo not given),-75.8% (active)
2,COc1ccc(S(=O)(=O)N2CCOCC2)cc1NC(=O)c1[nH]c(C)c2c1CCCCC2=O,105% and 47.2%
3,Oc1ccc([S+](c2ccc(O)cc2)c2ccc(O)cc2)cc1,98%
4,Cc1c(-c2cnc3ccc(Cl)cc3c2C(=O)O)nnn1-c1ccc(Cl)cc1,110%
5,OC(c1cc2cc(Cl)ccc2c2cc(C(F)(F)F)ccc12)C1CCCCN1 (stereo not given),-82.2% (active)
6,CCN(CC)c1ccc2cc(NC(=O)OCCNC(=O)CCNC(=O)[C@H](CC(C)C)NC(=O)C(C)(C)NC(=O)C(C)(C)NC(=O)[C@H](CC(C)C)NC(=O)CCNC(=O)C(C)(C)NC(=O)[C@H](CC(C)C)NC(=O)CCNC(=O)[C@@](C)(CC)NC(=O)[C@H](C)NC(=O)CCNC(=O)C(C)(C)NC(=O)[C@H](C)NC(=O)[C@@H]3CCCN3C(=O)[C@@](C)(CC)NC(=O)[C@H](Cc3ccccc3)NC(=O)C3CCCN3C(=O)C(C)(C)NC(=O)C3CCCN3C(=O)C(C)(C)NC(C)=O)c(=O)oc2c1 (stereo not given in full),-83% (active)
7,COc1cccc(/C=C2\COc3ccc(-c4ccccc4)cc3C2=O)c1,7.82% (active)
8,CCOC(=O)c1cc(C(=O)c2ccc(OC)c(OC)c2)n2c1ccc1ccccc12,97%
9,Cc1ccc2c(c1)-c1cc(C)nn1-c1ccc(C#N)cc1O2,40.9%
10,CSc1ccc(/C(=N/N=C(N)N)c2ccccc2)cc1,44.8%
11,CC/C=C\C[C@H](F)C/C=C1/C(=O)C=C[C@@H]1C/C=C\CCCC(=O)O,52.6%
12,[2H]C([2H])([2H])Oc1c(F)cccc1/C=C/C(=O)/C=C(O)/C=C/c1cccc(F)c1OC([2H])([2H])[2H],98.3%
13,COc1cc(/C=N/Nc2nc(-c3ccc(F)cc3)c(C#N)c(N3CCOCC3)n2)ccc1O,87.4%
14,CC(C)(O)C1CCCN1C(=O)c1ccccc1I (stereo not given),73%
15,CC(=O)Nc1c(Cl)cc(Cl)c2c1Cc1cc([N+](=O)[O-])ccc1-2,94.9%
16,NC1=C(Cl)C(=O)c2ccccc2C1=O,36.5%
17,CN1CCN(c2ccc(C(=O)Nc3cccc(C#Cc4cccc5[nH]nc(N)c45)c3)cc2C(F)(F)F)CC1,-26.6% (active)
18,N#C/C(=N\Nc1ccccc1)C(=O)Nc1cc(-c2ccccc2)nn1-c1ccccc1,-3.2% (active)
19,Clc1cc2c(nn1)Nc1ccccc1S2,96.9%
20,Clc1ccc(Nc2ccnc(N3CCN(c4ccnc5cc(Cl)ccc45)CC3)n2)cc1,39.4%
